Compound activity from PubChem BioAssay.
An excerpt weighted towards active compounds, which were near 2.4% of everything screened.
D2 PAM-1 – human D2 receptor positive allosteric modulation; P14416; DiscoveRx D2 beta-arrestin cells, luminescence, 90 min; 100% = 57 uM dopamine signal; potentiation, % (test concentration not listed); 0.23% of 360,000 active; in the data active means potentiation above about 50%; inconclusive means mostly about 30% to 49%
Target sequence (P14416 whole entry, looked up): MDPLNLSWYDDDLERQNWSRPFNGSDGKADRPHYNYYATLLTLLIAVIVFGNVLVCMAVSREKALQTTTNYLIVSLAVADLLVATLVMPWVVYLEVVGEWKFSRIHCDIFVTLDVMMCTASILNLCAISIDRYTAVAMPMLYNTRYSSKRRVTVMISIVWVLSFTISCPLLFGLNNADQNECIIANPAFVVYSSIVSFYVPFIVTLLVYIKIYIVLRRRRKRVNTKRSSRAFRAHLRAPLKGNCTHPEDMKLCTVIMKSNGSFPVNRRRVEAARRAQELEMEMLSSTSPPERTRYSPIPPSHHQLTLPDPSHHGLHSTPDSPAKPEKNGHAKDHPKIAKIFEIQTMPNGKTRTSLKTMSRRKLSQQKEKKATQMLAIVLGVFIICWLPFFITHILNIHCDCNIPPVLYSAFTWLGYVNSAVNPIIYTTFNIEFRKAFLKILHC
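PathHunter D2 cells, attached overnight at 37 deg C, received compound in DMSO plus dopamine at EC20 (50 nM final) for 90 min at 37 deg C. Beta-arrestin recruitment was read as luminescence after 1 h with detection reagent at ambient temperature.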
D2 ag-1 – human D2 receptor agonism in beta-arrestin assay; P14416; DiscoveRx PathHunter D2 beta-arrestin, luminescence, 90 min; 100% = 57 uM dopamine signal; activation, % (test concentration not listed); 0.084% of 360,000 active; AID 624465; in the data active means activation above about 40%; inconclusive means between about 15% and that limit
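DiscoveRx PathHunter D2 beta-arrestin cells (2,100/well) attached overnight, then compound-stimulated 90 min at 37 C in HBSS/10 mM HEPES/0.1% Tween-20 buffer; beta-galactosidase complementation read by luminescence after 1 h at ambient temperature. Dopamine 57 uM final (EC100) as control.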
D2 antagonist – D2 dopamine receptor (human) antagonism; P14416; HEK293 TREx D2 cells, calcium flux, dopamine EC80; inhibition, % at 10 µM; 2% of 340,000 active; in the data active means inhibition above about 30%; inactive means below that, where a call was filed
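Tetracycline-induced HEK293 T-REx cells expressing D2 force-coupled to calcium signalling were dye-loaded, exposed to compound for 180 s, then challenged with an EC80 of dopamine; calcium flux was followed kinetically for a further 180 s.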
D2 ag-2 – agonists of human D2 dopamine receptor; HEK293 T-REx D2 cells, calcium flux agonist mode; P14416; AID 485358; activation, % at 2 µM; 0.53% of 340,000 active;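 active means activation over 3 SD above normal in the single-dose calcium agonist read, cut at about 30% in these data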
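Tetracycline-induced HEK293 Trex cells with D2 receptor force-coupled to calcium signaling, plated overnight at 30 C and loaded with no-wash calcium dye. Calcium flux read kinetically for 180 s after compound addition; responses flag agonists.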
D2 PAM-2 – positively modulates the human D2 dopamine receptor allosterically; HEK293 T-REx D2, calcium flux, EC20 dopamine potentiation; potentiation, % at 10 µM; 0.34% of 340,000 active;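 active means potentiation over 3 SD above the plate norm, cut at about 30% in these data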
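Cells plated with tetracycline inducer and held overnight at 30 C; calcium dye loaded 30–90 min at room temperature; baseline taken, compound added and read 180 s; EC20 dopamine then added and read 180 s.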
D3 arrestin ag – D3 receptor agonism confirmed, beta-arrestin readout; 4% of 2,300 active; DiscoveRx D3 beta-arrestin cells, luminescence, 90 min; Potency, µM (doses to about 76.9 µM), most hits filed as activators; shares compounds with D2 ag-2; further: nearly all actives have a fitted effect of over 70% in size
D2 ag-3 – counter-screen for D3 agonists: human D2 dopamine receptor agonism; Potency, µM (series often up to 76.9 µM), hits mostly activators; 5.9% of 2,300 active; DiscoveRx PathHunter D2 beta-arrestin, luminescence, 90 min; response scale: percent relative to full dopamine signal; shares compounds with D2 ag-2; AID 720507; further: nearly all actives have a fitted effect of over 70% in size
Of the large screens only hits and unclear results are named; the others gave an inactive call (follow-up assays come after a bar, where shown). Unless noted, the call rests on the fitted dose curve; in most records, active means well fitted activation curve with a large enough effect; inconclusive means small, poorly fitted or top-dose-only effect; inactive means flat fitted curve, though single readings scatter.

Cc1coc2c(C)c3oc(=O)c(CCC(=O)NCCCN4CCOCC4)c(C)c3cc12	none
Brc1ccc(CN2CCN(c3ccccc3)CC2)o1	D2 antagonist 50.5, D2 ag-2 72.0 | D3 arrestin ag inactive | D2 ag-3 inactive
O=C(NCc1ccco1)c1ccc2c(c1)N(Cc1ccc(F)cc1)C(=O)c1ccccc1S2=O (stereo not given)	none (no result: D2 PAM-1, D2 ag-1, D2 antagonist)
COc1cccc(CC(=O)OCC(=O)NC(C)c2ccc(F)cc2)c1 (stereo not given)	none | D3 arrestin ag inactive | D2 ag-3 inactive
COc1ccc(N=C2NC(=O)S/C2=C\c2ccc(N(C)C)cc2)cc1	none | D3 arrestin ag inactive | D2 ag-3 inactive
CCOc1ccc(C(=O)CCC(=O)NNC(=O)CCN2CCN(c3ccccc3)CC2)cc1	none (no result: D2 antagonist, D2 ag-2, D2 PAM-2)
Cc1ccc(OCCOCCN2CCCCC2)c([N+](=O)[O-])c1	none
Cc1cccc(C(=O)NC(=S)NNC(=O)c2cccs2)c1	none
O=C(NCc1ccccc1)c1cccn1-c1nnc(N2CCCCC2)s1	none (no result: D2 PAM-1, D2 ag-1, D2 antagonist, D2 ag-2)
CCOc1ccc(-c2nnc(SCC(=O)Nc3cc(C)ccc3OC)o2)cc1	none (no result: D2 PAM-1, D2 ag-1, D2 antagonist)
Cc1c(Cl)cccc1NC(=O)CSc1nc(=O)n(Cc2ccco2)c2c1CCC2	none (no result: D2 PAM-1, D2 ag-1, D2 antagonist)
COc1ccccc1Nc1cc(C)nc2nc(-c3ccccc3)nn12	none (no result: D2 PAM-1, D2 ag-1, D2 antagonist)
CCC1CN(C(=O)C2CCN(S(=O)(=O)c3c(C)noc3/C=C/c3ccc(C)cc3)CC2)c2cc(C)ccc2O1 (stereo not given)	none (no result: D2 PAM-1, D2 ag-1, D2 antagonist, D2 ag-2)
Cc1nn(C)c2c1c(-c1ccccc1)cc(=O)n2Cc1ccc(Cl)cc1	none (no result: D2 PAM-1, D2 ag-1, D2 antagonist)
CCOc1ccc(OCCOCCN2CCCC2)cc1	none
CCn1ccnc1CN1CCCC(CO)(Cc2cccc(OC)c2)C1 (stereo not given)	none
CC(C)(C)OC(=O)N1CCC[C@H]1C(=O)Nc1ccc(Br)cc1	none
O=C(NCc1ccccc1)c1ccc(CNS(=O)(=O)c2ccc(Br)cc2)cc1	none (no result: D2 PAM-1, D2 ag-1, D2 antagonist)
CC(CCCCCCCCC(=O)O)N(CCO)C(=O)OC(C)(C)C (stereo not given)	none | D3 arrestin ag inactive | D2 ag-3 inactive
Cc1cccc(C(=O)NC(=S)NNC(=O)Cc2ccccc2)c1	D2 ag-2 37 | D3 arrestin ag inactive | D2 ag-3 inactive
CCn1nc(-c2ccccc2)c(-c2ccccc2)c(C(=O)Nc2nc(C)c(C(=O)N(C)C)s2)c1=O	none (no result: D2 PAM-1, D2 ag-1, D2 antagonist)
Fc1ccc(NC(=S)NC2CCN(Cc3ccccc3)CC2)cc1	none (no result: D2 antagonist, D2 ag-2, D2 PAM-2)
C/C(=N\OC(=O)c1c(-c2ccccc2Cl)noc1C)c1ccncc1	none
COc1cccc(OCC(O)CN2CCN(c3ccccc3)CC2)c1 (stereo not given)	D2 ag-1 inconclusive, D2 antagonist 82.8, D2 ag-2 79.0 | D3 arrestin ag inconclusive | D2 ag-3 inconclusive
CC(=O)c1cccc(NCc2ccccc2-c2nnc(-c3ccccc3)o2)c1	none (no result: D2 PAM-1, D2 ag-1, D2 antagonist)
CCN(CC(=O)Nc1ccc(NC(C)=O)cc1)C(=O)c1ccccc1SCC(=O)N1CCCC1	none (no result: D2 antagonist, D2 ag-2, D2 PAM-2) | D3 arrestin ag inactive | D2 ag-3 inactive
COc1ccc(N2CCN(C3(c4ccccc4)C(=O)c4ccccc4C3=O)CC2)cc1	none (no result: D2 PAM-1, D2 ag-1, D2 antagonist)
COc1ccccc1C1CCN(Cc2cccc(C(=O)N3CCC(O)CC3)c2)CC1	D2 antagonist 75, D2 ag-2 75 | D3 arrestin ag inactive | D2 ag-3 inactive
Cc1ccc(NC(=O)N2CCN(C/C=C/c3ccccc3)CC2)cc1	none
C=CCC(NCc1ccccc1)c1ccc(OC)cc1 (stereo not given)	none
COc1ccc(-c2sc(Nc3ccccc3)n[n+]2-c2ccc(F)cc2)cc1Br	none
CC(C)Cn1c(=O)c2ccccc2n2c(CCC(=O)Nc3ccc(F)cc3)nnc12	none (no result: D2 PAM-1, D2 ag-1, D2 antagonist)
COC(=O)C1CSC2c3ccccc3C(=O)N12 (stereo not given)	none (no result: D2 antagonist, D2 ag-2, D2 PAM-2)
COCCCNC(=O)CCCn1c(=O)c2cccn2c2cccnc21	none (no result: D2 PAM-1, D2 ag-1, D2 antagonist, D2 PAM-2)
CSc1ccc(CCNS(=O)(=O)c2cc(-c3cc(C)no3)ccc2C)cc1	none (no result: D2 PAM-1, D2 ag-1, D2 antagonist)
COc1ccc2cc3cc(C(=O)NCCN4CCc5ccccc5C4)sc3nc2c1	D2 ag-2 72 | D3 arrestin ag inactive | D2 ag-3 inconclusive
Clc1ncc(CN2CCN(c3ccccc3)CC2)s1	D2 ag-1 47.5, D2 antagonist 83.7, D2 ag-2 74.7 | D3 arrestin ag inconclusive | D2 ag-3 5.01µM
CCC(C)NC(=O)C1CCN(CCCc2ccccc2)CC1 (stereo not given)	D2 ag-2 51 | D3 arrestin ag inactive | D2 ag-3 inactive
O=C(N1CCOCC1)N1CCN(Cc2ccccc2)CC1	none
COc1cccc(N2CC(NC(=O)C(c3ccccc3)c3ccccc3)CC2=O)c1 (stereo not given)	none (no result: D2 PAM-1, D2 ag-1, D2 antagonist)
Cc1ccccc1NC(=O)c1c(C)oc2ccc(O)c(CN3CCCCCC3)c12	none (no result: D2 PAM-1, D2 ag-1, D2 antagonist)
OCC[C@H]1C[C@@H](O)[C@H](O)[C@]2(OCc3ccccc32)O1	none | D3 arrestin ag inactive | D2 ag-3 inactive
CCc1sc(Nc2cccc(Cl)c2)nc1-c1cc2cccc(OC)c2oc1=O	none (no result: D2 PAM-1, D2 ag-1, D2 antagonist)
Cc1cc(C)cc(NC(=O)CN(c2cc(C(F)(F)F)ccc2Cl)S(=O)(=O)c2ccccc2)c1	none (no result: D2 PAM-1, D2 ag-1, D2 antagonist)
O=C(O)c1cc(NS(=O)(=O)c2ccc3ccccc3c2)ccc1O	none
COc1ccc(CN2CCN(Cc3cc4ccccc4o3)CC2CCO)cc1C (stereo not given)	D2 ag-1 inconclusive, D2 ag-2 66 | D3 arrestin ag inactive | D2 ag-3 inactive
CC1CN(S(=O)(=O)c2ccc(F)cc2)CN1C(=O)N1CCOCC1 (stereo not given)	none
CSc1nc2ccccc2c(=O)n1C1CCOC(C)(C)C1 (stereo not given)	D2 ag-1 inconclusive | D3 arrestin ag inactive | D2 ag-3 inactive
Cc1ccc(N2C(=O)c3cccc4c([N+](=O)[O-])ccc(c34)C2=O)c2cccnc12	none
Cc1c(Cl)cccc1NC(=O)c1cc2nc(-c3ccc4c(c3)OCO4)cc(C(F)(F)F)n2n1	none (no result: D2 PAM-1, D2 ag-1, D2 antagonist)
Cc1cc(Cl)ccc1Oc1ncc(CN2CCN(c3ccccc3)CC2)s1	D2 ag-1 inconclusive, D2 antagonist 84, D2 ag-2 65 | D3 arrestin ag inconclusive | D2 ag-3 32µM
COC(=O)c1ccccc1NC(=O)c1cc2ccccc2o1	none
COC(=O)C1CCN(CC(=O)Nc2ccc(C(=O)Nc3ccccc3OC)cc2)CC1	D2 ag-1 inconclusive, D2 ag-2 61.6 | D3 arrestin ag inactive | D2 ag-3 inconclusive
